# Results published in PubChem BioAssay AID1865 (National Center for Advancing Translational Sciences (NCATS), 2009).
# Among all 280,000 compounds or so, about 540 (0.19%) were called active. Roughly 2% stayed inconclusive and do not appear here. The call rests on the fitted dose curve; in most records, active means well fitted activation curve with a large enough effect; inconclusive means small, poorly fitted or top-dose-only effect; inactive means flat fitted curve, though single readings scatter. The sample as a whole holds a higher share of actives than the screen did.
# Experiment: Quantitative High-Throughput Screen for Regulators of Epigenetic Control; further: nearly all actives have a fitted effect of over 60% in size; on GFP activation: % of control where 0% means no effect
# Settings: murine LDR cells, GFP reporter derepression, 30 h; series mostly up to 53.9 µM; GFP activation: at the top concentration
# Text: NIH Molecular Libraries Screening Centers Network [MLPCN] NIH Chemical Genomics Center [NCGC] MLSCN Grant: 1 X01 MH079860-01 Assay Provider: Elisabeth D. Martinez, University of Texas SW Medical Center NCGC Assay Overview: The Locus Derepression (LDR) assay detects the derepression or induction of a GFP reporter that is stably integrated in a genomic region of murine cells that is presumably silenced. Transcription of the GFP reporter is controlled by a CMV promoter, which normally is constitutively active. However, this cell line, termed LDR, was selected for lack of constitutive production of GFP. GFP production can be induced by incubating the cells with histone deacetylase or DNA methyltransferase inhibitors (Martinez et al., 2006). Compounds that derepress or induce this reporter locus are identified by enumerating GFP positive cells using a laser-scanning microplate cytometer (Auld et al., 2006). This assay was screened against the MLSMR earlier (AID 597; (Johnson et al., 2008) and has been rescreened here against the expanded collection.
# NCGC Assay Protocol Summary: Three hundred LDR cells in 5 uL per well were dispensed into black, clear-bottom 1536-well plates. Twenty-three nL compound was transferred to the assay plate and cells were incubated 30 hours at 37 C. Medium was removed, cells were washed two times with PBS, and GFP-positive cells were enumerated as fluorescent objects between the sizes of 20 to 120 um width and depth using an Acumen Explorer. References Auld, DS, Johnson, RL, Zhang, YQ, Veith, H, Jadhav, A, Yasgar, A, Simeonov, A, Zheng, W, Martinez, ED, Westwick, JK, Austin, CP, Inglese, J (2006). Fluorescent protein-based cellular assays analyzed by laser-scanning microplate cytometry in 1536-well plate format. Methods Enzymol 414: 566-89. Johnson, RL, Huang, W, Jadhav, A, Austin, CP, Inglese, J, Martinez, ED (2008). A quantitative high-throughput screen identifies potential epigenetic modulators of gene expression. Anal Biochem 375: 237-48. Martinez, ED, Dull, AB, Beutler, JA, Hager, GL (2006). High-content fluorescence-based screening for epigenetic modulators. Methods Enzymol 414: 21-36.
# Potency means the concentration at half of the fitted maximal effect.
Compound,GFP activation,Potency
COc1ccc(CCNc2ncnc3c2cnn3-c2ccc(C)cc2)cc1,1.31% (inactive),
COc1ccc(NC(=O)c2ccc3nc(CCc4ccccc4)oc3c2)c(OC)c1,1.69% (inactive),
COc1cccc(C(=O)NC2(C(F)(F)F)C(=O)Nc3c2c(=O)[nH]c(=O)n3-c2ccc(C)cc2)c1 (stereo not given),0% (inactive),
CN(C)CCCn1c(-c2ccc(Cl)cc2)csc1=Nc1ccccc1,2.14% (inactive),
Cc1ccc2c(N)c(C(=O)c3ccccc3)sc2n1,0.0852% (inactive),
CC(C)(C)c1ccc(OCC(=O)N2CCC(c3nc4ccccc4s3)CC2)cc1,0% (inactive),
COc1cc(NC(=O)Cn2nc(-c3ccc(C)c(C)c3)ccc2=O)cc(OC)c1,0% (inactive),
CN(C)c1nc(=Nc2cccc(Cl)c2)ss1,,1.12 µM (active)
NNC(=O)c1oc2nc(-c3ccccc3)cc(-c3ccco3)c2c1N,0.0322% (inactive),
CCOC(=O)c1c(C)oc2ccc(N(C(=O)c3ccncc3)S(=O)(=O)c3ccc(CC)cc3)cc12,0% (inactive),
Cc1cccc(NC(=O)Cn2cc(S(=O)(=O)Cc3ccccc3Cl)c3ccccc32)c1,7.01% (inactive),
Cc1cc(C(=O)Nc2cccc(C(F)(F)F)c2)c2c(C)nn(-c3cccc(F)c3)c2n1,-1.27% (inactive),
COc1ccc(CC(=O)N2CC(=O)Nc3ccc(Br)cc3C2c2ccc(F)cc2)cc1OC (stereo not given),-6.76% (inactive),
C/[N+]([O-])=C\c1ccc([N+](=O)[O-])o1,0.0128% (inactive),
Cc1c(Cl)cccc1NC(=O)N1CCN(C(=O)c2nsc3ccccc23)CC1,5.4% (inactive),
Cc1ccc2nc(/C(C#N)=C/c3ccccc3F)[nH]c2c1,-1.59% (inactive),
CCCC(=O)Nc1cc(C(=O)NCc2ccc(OC)cc2)ccc1S(=O)(=O)c1ccc(Cl)cc1,1.06% (inactive),
CCCCCCc1cc2cc(-c3nnc(-c4ccccc4)o3)c(=O)oc2cc1O,,1.78 µM (active)
CCCCCn1c(=O)[nH]c2cc(C(=O)Nc3ccc(F)cc3)ccc2c1=O,-4.84% (inactive),
COc1ccc(C(=O)Nc2cccc(C(=O)OCc3cc(=O)n4c5c(sc4n3)CCCC5)c2)cc1,3.53% (inactive),
COc1ccc(C(C[N+](=O)[O-])n2nc(C)cc2C)cc1 (stereo not given),,12.6 µM (active)
O=C(Cn1nc(Cc2cccnc2)c2ccccc2c1=O)N1CCN(c2ccccc2F)CC1,-5.16% (inactive),
COC(=O)c1ccc(C2C(C(=O)Nc3ccccc3)=C(C)Nc3nc4ccccc4n32)cc1 (stereo not given),0% (inactive),
CCc1ccc(CNCc2c(C(=O)O)n(Cc3ccc(F)cc3Cl)c3cc(OC)ccc23)cc1,0% (inactive),

Compound,GFP activation,Potency
CCN1CCN(CCCNC(=O)c2ccc3c(c2)sc2nc(-c4ccc(OC)cc4)cn23)CC1,0% (inactive),
CN(C)S(=O)(=O)c1cccc(NC(=S)N/N=C/C(=O)c2ccccc2)c1,0% (inactive),
Cc1nn(C(C)C(=O)Nc2ccc(C(C)C)cc2)c(=O)c2c1sc1ccccc12 (stereo not given),1.04% (inactive),
Cc1nc2sc(C(=O)c3ccccc3)c(N)c2c2c1CCCC2,0% (inactive),
O=C(Nc1c(-c2ccc(F)cc2)nc2ccccn12)c1cccc(F)c1,0.225% (inactive),
COc1ccc(-n2nnc(-c3nsc(NC(=O)c4ccc(C)c(C)c4)n3)c2C)cc1Cl,-3.18% (inactive),
CCOC(=O)CC1C(=O)NCCN1c1nc2c(C)cccn2c(=O)c1/C=C1\SC(=S)N(C(C)CC)C1=O (stereo not given),,7.08 µM (active)
CS(=O)(=O)c1sc2nc(-c3ccccc3)cc(-c3ccccc3)c2c1N,1.45% (inactive),
CSc1ccc(C2c3c(oc4ccccc4c3=O)C(=O)N2CCCN2CCOCC2)cc1 (stereo not given),-0.962% (inactive),
COc1ccccc1-c1nnc(C2CCN(C(=O)c3ccc(Cl)cc3)CC2)o1,1.22% (inactive),
CCC(Sc1nc2n[nH]c(C)c2c(=N)n1-c1ccccc1Cl)C(=O)N(CC)CC (stereo not given),0% (inactive),
COc1cccc(CNCc2c(C(=O)O)n(Cc3ccc(C)cc3)c3cc(C)ccc23)c1OC,2.35% (inactive),
COc1cc2[nH]c(=O)n(Cc3ccc(C(=O)NCc4ccc(C)cc4)cc3)c(=O)c2cc1OC,6.33% (inactive),
Cc1cccc2c1-c1sc(C(=O)Nc3ccc(F)cc3F)cc1CO2,0% (inactive),
CC(=O)c1ccc(NC(c2ccc(F)cc2)c2nnc(-c3ccccc3)o2)cc1 (stereo not given),1.06% (inactive),
Cc1ccc2nc(/C(C#N)=C\c3ccc(OC(=O)c4cccs4)cc3)[nH]c2c1,5.06% (inactive),
COc1ccc(OCCCn2c(C)nc3cc(C)c(C)cc32)cc1,-0.78% (inactive),
COc1ccc(CCN2C(=O)c3oc4cc(C)cc(C)c4c(=O)c3C2c2ccccc2F)cc1OC (stereo not given),-0.667% (inactive),
O=C(Nc1ccc2nc(SCC(=O)N3CCCc4ccccc43)sc2c1)c1ccc(F)cc1,-3.23% (inactive),
CCOC(=O)C(=CNc1cccc(C)n1)C(=O)OCC,2.11% (inactive),
CC1CCC(N2CC(=O)N(CCC3=CCCCC3)C(c3ccc(F)cc3)C2=O)CC1 (stereo not given),0.552% (inactive),
COc1cccc(-c2nnc(SCC(=O)N3CCC(C)CC3)o2)c1,-1.77% (inactive),
COc1cccc(N=C2SC(C(=O)Nc3cccc(Cl)c3)CC(=O)N2C)c1 (stereo not given),-1.59% (inactive),
CCOC(=O)CC1C(=O)NCCN1C(=O)COc1ccc(Br)cc1C (stereo not given),-3.32% (inactive),

Compound,GFP activation,Potency
CCn1c(/C=C/c2ccc([N+](=O)[O-])o2)nc2ccccc2c1=O,,3.55 µM (active)
CCCCOc1ccc(CN2C(=O)C(=O)c3cc(Br)cc(C)c32)cc1OC,-3.95% (inactive),
CC(C)(C)c1ccc(C(=O)Nc2ccc3c(c2)CCCN3C(=O)c2cccs2)cc1,-1.49% (inactive),
COc1cc(CN(C(=O)c2ccccc2Br)c2ccccn2)cc(OC)c1OC,0.833% (inactive),
CCCCNc1ccc(-c2nc(-c3ccncc3)no2)cc1[N+](=O)[O-],-2.85% (inactive),
COc1ccccc1CN1CCC(CNC(=O)c2cnn(-c3ccccc3Cl)c2C2CCN(C(=O)OC(C)(C)C)CC2)CC1,-1.27% (inactive),
CCN1/C(=C\c2ccc3ccccc3[n+]2CC)Sc2cc(C)ccc21,,0.562 µM (active)
Cc1c(-c2nsc(NC(=O)c3cccc(Cl)c3)n2)nnn1-c1ccccc1C(F)(F)F,-3.14% (inactive),
O=C(NCc1ccc2c(c1)CCN2C(=O)c1ccccc1)c1ccccc1,-0.465% (inactive),
CC(=O)Nc1ccc(/C=N/NC(=O)c2cccs2)cc1,1.14% (inactive),
Cc1cccc(N2CCN(c3c(CN4CCCC4)c(=O)oc4ccccc34)CC2)c1C,-0.594% (inactive),
CCc1cc2c(cc(C(=O)OC)n2Cc2nc(-c3ccc(C)cc3)oc2C)s1,2.7% (inactive),
O=C(c1cccs1)N1CCCC(c2nc(-c3ccc(F)cc3)no2)C1 (stereo not given),-1.01% (inactive),
O=C(Nc1ccc(Br)cc1)c1cc2nc(-c3ccccc3)cc(-c3ccccc3)n2n1,-1.59% (inactive),
COc1ccc(CCn2cc3c(c2-c2ccc(Br)cc2)c(=O)n(C)c(=O)n3C)cc1OC,-2.56% (inactive),
O=S(=O)(c1ccc2nc(NCc3ccccc3Cl)ccc2c1)N1CCCCC1,-1.46% (inactive),
Cc1ccc(S(=O)(=O)c2nc(-c3ccco3)oc2SCC(=O)Nc2ccc(F)cc2)cc1,11.1% (inactive),
CCOC(=O)c1c(C)nc2c(c1C)c(=O)oc1ccccc12,-1.99% (inactive),
Cc1ccc(NC(=O)c2ccc(CN3CC(=O)N4CCCCC4C3=O)cc2)c(Cl)c1 (stereo not given),-1.23% (inactive),
CC1=C(C(=O)N2CCN(c3cccc(C(F)(F)F)c3)CC2)C2(CCCCC2)OC1=O,0% (inactive),
COc1ccc(NC(=O)CCNS(=O)(=O)c2ccc3c(c2)CCCC(=O)N3)cc1Cl,-1.27% (inactive),
COc1ccc2c(c1)c(=O)c(C(=O)c1ccccc1)cn2CC(=O)Nc1ccc2c(c1)OCCO2,-0.734% (inactive),
Cc1oc(C)c2c(=O)cc(-c3ccc4c(c3)OCO4)cc(OC(=O)c3ccc(Cl)cc3)c12,1.85% (inactive),
CC(C)(C)OC(=O)N1CCC(c2c(C(=O)N3CCN(c4cccc(Cl)c4)CC3)cnn2-c2cccc(Cl)c2)CC1,-1.27% (inactive),

Compound,GFP activation,Potency
Cc1ccc(NC(=O)CSc2nc3ccccc3c3nc(CCn4cncc4C)nn23)cc1F,11.5% (inactive),
CCN1CCN(CCCNC(=O)c2cnn(-c3ccc(C)cc3C)c2C2CCN(C(=O)OC(C)(C)C)CC2)CC1,0% (inactive),
COc1ccc(C(=O)CSc2nc(C)cc(C)n2)cc1[N+](=O)[O-],1.6% (inactive),
CCOC(=O)c1c(S(=O)(=O)NCC(=O)Nc2ccc(Cl)c(C(F)(F)F)c2)c(C)n(C)c1C,-1.3% (inactive),
CC(C)CCN(C(=O)Nc1ccc(Cl)c(Cl)c1)C(C)c1cccs1 (stereo not given),-0.998% (inactive),
CCC(C(=O)Nc1cccc(Cl)c1C)n1nc(-c2ccc(C)cc2)ccc1=O (stereo not given),-5.49% (inactive),
CCOc1ccc(CNCc2c(C(=O)O)c(C)n(Cc3cccc(OC)c3)c2C)cc1OC,-1.61% (inactive),
COc1ccccc1Nc1nc(N)nc(N)c1S(=O)(=O)c1ccccc1,-1.08% (inactive),
O=C1CCCc2cc(S(=O)(=O)N3CCCC(C(=O)NCc4ccccc4)C3)ccc2N1 (stereo not given),1.06% (inactive),
COc1ccc(Cc2nc3ccc(C(=O)NCc4ccc(OC)cc4OC)cc3o2)cc1,-1.69% (inactive),
N#Cc1ccccc1Cn1cnc2nc3c(cc2c1=O)CCCC3,0% (inactive),
COc1cccc(NC(=O)N(Cc2cn(C)c3ccccc23)C2CCCCCC2)c1,2.27% (inactive),
CCOC(=O)c1c(C)[nH]c(CCC(=O)Nc2ccc(OC)c(OC)c2)c1C,-1.54% (inactive),
COc1ccc(S(=O)(=O)c2c(Nc3cccc(Cl)c3)sc(C(=O)c3ccccc3)c2N)cc1,0% (inactive),
CCOc1ccc(NC(=O)c2cc3c(=O)n(Cc4cccs4)ccc3nc2C)cc1,0% (inactive),
COc1ccc(CCNc2ncnc3onc(-c4ccc(Cl)cc4)c23)c(OC)c1,-0.432% (inactive),
O=C(CSc1oc(-c2ccco2)nc1S(=O)(=O)c1ccc(Cl)cc1)c1ccccc1,-0.982% (inactive),
COc1cccc(Cn2c(CNS(=O)(=O)c3ccc(Cl)s3)nc3cccnc32)c1,1.14% (inactive),
CCCN(CCC)C(=O)Cn1c(=O)n(-c2ccc(Cl)cc2)c(=O)c2c3c(sc21)CCCCC3,-0.0516% (inactive),
COc1cc(Cl)c(C)cc1NC(=O)CCc1nc2cccnc2n1Cc1cccs1,-2% (inactive),
COc1ccc(-c2onc(C)c2C)cc1S(=O)(=O)NCCc1ccccc1,-4.71% (inactive),
Cc1ccc(SCC(=O)Nc2ccc3oc(-c4ccccc4F)nc3c2)cc1,16.1% (inactive),
COc1ccccc1NC(=O)c1ccc(C)s1,0% (inactive),
